In PubChem BioAssay (EPA / NIEHS):
The source made the active and inactive calls. Rule for the calls: active = hit-call score of the fitted dose curve at least 0.9, where 1 is the maximum; inactive = score below 0.9.

Read-out: Protein phosphatase 2A (PPP2R4), PTPA (gene 5524)
Assay: LTEA_HepaRG_PPP2R4: Life Technologies and Expression Analysis (LTEA) Assay for Protein phosphatase 2A (PPP2R4) using HepaRG (AID 2283522)
Details: mRNA level, 48 h; actives raise or lower the signal
Description: LTEA_HepaRG is a cell based, multiplexed-readout assay that uses HepaRG, a human liver cell line, with measurements taken at 48 hours after chemical dosing on a 96-well plate.LTEA_HepaRG_PPP2R4 is one of 102 assay component(s) measured in the LTEA HepaRG cell culture assay. It is a marker of Cell proliferation, survival, death.Data from the assay component LTEA_HepaRG_PPP2R4 was analyzed into 1 endpoint. This assay endpoint, LTEA_HepaRG_PPP2R4, was analyzed with bidirectional fitting relative to DMSO as the negative control and baseline of activity. Using a type of inducible reporter, measures of mRNA induction for gain or loss-of-signal activity can be used to understand regulation of transcription factor activity. To generalize the intended target to other relatable targets, this assay endpoint is annotated to the phosphatase intended target family, where the subfamily is serine/threonine phosphatase.
A total of 1060 chemcials from the ToxCast library were tested in eight-point concentration-response experiments. Cell culture and cytotoxicity assays were conducted at Thermo Fisher Scientific's Custom Services facility (Madison, WI). A single lot of human HepaRG cells (Thermo Fisher Scientific, Frederick, MD) was used for the cell culture experiments. 96-well format collagen type I coated plates of human HepaRG cells were prepared using established methods. Briefly, cryopreserved HepaRG cells were thawed, plated at a density of approximately 100,000 cells/well in HepaRG Thaw, Plate, and General Purpose media (HPRG770, Thermo Fisher Scientific), and incubated for 48 hours. 0.5% DMSO was selected as vehicle control to balance the requisite need of DMSO in HepaRG cultures to maintain differentiation (for example, baseline metabolism, proportions of hepatocytes vs. cholangiocytes), while enabling further hepatic receptor pathway activation (for example, PXR and CAR) in response to chemical exposure. 48 hours after plating, the culture medium was replaced with HepaRG Serum-Free Incudtion Media. Cells were exposed to each test chemical in duplicate and maintained in CO2 incubators for another 48 hours. Chemical plates were thawed to room temperature and 200x concentrations of treatment groups were prepared. 8-point conentration-reponse curves were made with the highest exposure at 100 uM, followed by half-log dilutions, all in 0.5% DMSO. Each test plate contained variouse controls, induction positive controls (1mM phenobarbital), cytotoxicity positive controls ([…] aflatoxin B1), vehicle controls (0.5% DMSO), and total lysis controls (0.5% DMSO). Cell morphology images were taken using an Essen IncuCyte FLR automated microscope, with six 96-well plates imaged in about 24 minutes. Images were captured and exported and JPEG files. Spent culture media was transfered to black-well plates for the LDH assay, and remaining media was sorted at -80 C for later use. Cells were treated with RLT buffer and frozen until shipped for gene expression analysis. Total RNA was isolated from the cell suspension in 75 uL of Buffer RLT (Qiagen, Germantown, MD 20874) by Quintiles/Expression Analysis (Durham, NC) using a custom isolation procedure. Total RNA from each plate well was transferred to a preamplification plate. Fluidigm's 96.96 Dynamic ArrayTM (Fluidigm, Amsterdam, the Netherlands) technology was used for gene expression analyses by quantitative reverse transcription polymerase chain reaction (qRT-PCR, performed by Quintiles/Expression Analysis, Durham, NC)89. Standard TaqManTM Assays (Applied Biosystems/ThermoFisher Scientific, Foster City, CA) were used to assess the expression of 93 genes selected based on their selectivity and sensitivity to important hepatic receptors known to be modulated by environmental chemicals; importance in human hepatocyte functionality; and hepatotoxicity. […]

SMILES	outcome	AC50
CN(C)CCCN(C)CCCN(C)C	inactive	–
Oc1ccccc1O	inactive	–
O=C(Oc1ccccc1)c1cccc(C(=O)Oc2ccccc2)c1	inactive	–
CC1(C)C(=O)NC(=O)N1CO	inactive	–
CC(C)(O)c1ccc(CNC(=O)c2cccnc2Oc2ccc(F)cc2)cc1	inactive	–
C=CCc1ccc(OC)c(OC)c1	inactive	–
CC1=C(C)S(=O)(=O)CCS1(=O)=O	–	74.4 µM (active)
Nc1nc(=S)c2[nH]cnc2[nH]1	inactive	–
COC(=O)[C@H]1[C@H]2C[C@@H]3c4[nH]c5cc(OC)ccc5c4CCN3C[C@H]2C[C@@H](OC(=O)c2cc(OC)c(OC)c(OC)c2)[C@@H]1OC	inactive	–
CC(C)(C)c1ccccc1	inactive	–
C/C=C/c1ccc(OC)cc1	inactive	–
CCCCCCCC(=O)OC	inactive	–
NC1CCCCC1	inactive	–
C/C=C/C=C/C(=O)O	inactive	–
Cc1ccc(C(C)(C)C)c(O)c1	inactive	–
CO[C@@H]1COCC[C@@H]1N[C@@H]1CC[C@@](C(=O)N2CCc3ncc(C(F)(F)F)cc3C2)(C(C)C)C1	inactive	–
CC(=O)O[C@]1(C(C)=O)CC[C@H]2[C@@H]3C=C(Cl)C4=CC(=O)[C@@H]5C[C@@H]5[C@]4(C)[C@H]3CC[C@@]21C	inactive	–
CCCCC(CC)COP(=O)(OCC(CC)CCCC)OCC(CC)CCCC (stereo not given)	inactive	–
CN(C)C(=O)NC1(c2ccccc2)CCN(CC[C@@]2(c3ccc(F)c(F)c3)CN(C(=O)c3ccccc3)CCO2)CC1	inactive	–
O=C(NS(=O)(=O)/C=C/c1cccs1)c1ccc(F)cc1Br	inactive	–

SMILES	outcome	AC50
Cc1occc(=O)c1O	inactive	–
CCCCOC(=O)CCCCC(=O)OCCCC	inactive	–
CN(C)C(=O)NC1(c2ccccc2)CCN(CCC[C@]2(c3ccc(Cl)c(Cl)c3)CCCN(C(=O)c3ccccc3)C2)CC1	–	21.2 µM (active)
O=C(O)c1cccnc1	inactive	–
CC(C)OC(=O)C(C)(C)Oc1ccc(C(=O)c2ccc(Cl)cc2)cc1	inactive	–
CCN(CC)CCOc1ccc(C(=C(Cl)c2ccccc2)c2ccccc2)cc1	inactive	–
Cc1cc(SC2=C(O)C[C@@](CCc3ccc(N)cc3)(C(C)C)OC2=O)c(C(C)(C)C)cc1CO	inactive	–
CC(=O)OCC(COC(C)=O)OC(C)=O	inactive	–
OCC(O)CO	inactive	–
COC(=O)CCC(=O)OC	inactive	–
C=CCCCCCCCCCCCC	inactive	–
CCCCC(CC)CO (stereo not given)	inactive	–
O=C(N[C@@H](c1ccccc1)[C@@H]1CCCCN1)c1cccc(C(F)(F)F)c1Cl	–	89.5 µM (active)
CC(=O)O	inactive	–
CCOCCOCCO	inactive	–
CCCCCCC(CCCCCCCCCCC(=O)OCC(COC(C)=O)OC(C)=O)OC(C)=O (stereo not given)	inactive	–
NC=O	inactive	–
CC(=O)CC(c1ccccc1)c1c(O)c2ccccc2oc1=O (stereo not given)	inactive	–
CC(C)NCC(O)c1ccc(O)c(O)c1 (stereo not given)	–	0.155 µM (active)
O=C(O)c1[nH]n(-c2ccc(S(=O)(=O)O)cc2)c(=O)c1N=Nc1ccc(S(=O)(=O)O)cc1	inactive	–
